Experimental data taken from PubChem BioAssay AID1159580 (chemical genetic matrix, 2015).
The whole screen tested about 5,500 compounds, of which about 2,000 (36%) were called active. Not shown: some 18% with an inconclusive outcome. Rule as the data show it: active = normalized growth mostly below about 0.91 (no sharp cut-off); inconclusive = no clear call, values can overlap the other calls; inactive = mostly above about 0.92. The list shows a part of the results.

Test: chemical genetic growth profiling, strain panel (AID 1159580);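 also: tested at 20 µM; growth read once vehicle control cultures reached saturation at 30 °C; 1 = growth at the plate median or of vehicle wells; lower values mean less growth of the strain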
Conditions: growth OD

Measured: normalized growth

CN(Cc1cnc2nc(N)nc(N)c2n1)c1ccc(C(=O)NC(CCC(=O)O)C(=O)O)cc1 (stereo unspecified)
inactive: S. cerevisiae deletion strains, locus YKL160W, strain elf1, hits give low values 0.94 | S. cerevisiae deletion strains, locus YKR001C, strain vps1, hits give low values 0.953 | S. cerevisiae deletion strains, locus YKR026C, strain gcn3, hits give low values 0.934 | S. cerevisiae deletion strains, locus YKR091W, strain srl3, hits give low values 0.94 | S. cerevisiae deletion strains, locus YLL026W, hits give low values 0.935 | S. cerevisiae deletion strains, locus YLL041C, strain sdh2, hits give low values 0.955 | S. cerevisiae deletion strains, locus YLR027C, strain aat2, hits give low values 0.94 | S. cerevisiae deletion strains, locus YLR039C, strain RIC1, hits give low values 0.909 | S. cerevisiae deletion strains, locus YLR058C, strain SHM2, hits give low values 0.99 | S. cerevisiae deletion strains, locus YLR102C, strain apc9, hits give low values 0.993 | S. cerevisiae deletion strains, locus YLR258W, strain gsy2, hits give low values 0.923 | S. cerevisiae deletion strains, locus YLR262C, strain YPT6 (second series), hits give low values 0.952 | S. cerevisiae deletion strains, locus YLR262C, strain YPT6, hits give low values 0.958 | S. cerevisiae deletion strains, locus YLR268W, strain sec22, hits give low values 0.984 | S. cerevisiae deletion strains, locus YLR330W, strain CHS5, hits give low values 0.973 | S. cerevisiae deletion strains, locus YLR342W, strain FKS1 (second series), hits give low values 1.01 | S. cerevisiae deletion strains, locus YLR342W, strain FKS1, hits give low values 0.928 | S. cerevisiae deletion strains, locus YLR357W, strain rsc2, hits give low values 0.943 | S. cerevisiae deletion strains, locus YLR371W, strain rom2, hits give low values 1.01 | S. cerevisiae deletion strains, locus YLR418C, strain cdc73, hits give low values 0.96 | S. cerevisiae deletion strains, locus YML016C, strain PPZ1, hits give low values 1.01 | S. cerevisiae deletion strains, locus YML032C, strain rad52, hits give low values 0.986 | S. cerevisiae deletion strains, locus YML124C, strain tub3, hits give low values 0.974 | S. cerevisiae deletion strains, locus YMR078C, strain ctf18, hits give low values 0.986 | S. cerevisiae deletion strains, locus YMR125W, strain sto1, hits give low values 0.95 | S. cerevisiae deletion strains, locus YMR129W, hits give low values 0.948 | S. cerevisiae deletion strains, locus YMR205C, strain PFK2, hits give low values 0.948 | S. cerevisiae deletion strains, locus YMR223W, strain ubp8, hits give low values 0.953 | S. cerevisiae deletion strains, locus YMR263W, strain SAP30, hits give low values 0.987 | S. cerevisiae deletion strains, locus YMR307W, strain GAS1, hits give low values 1.02 | S. cerevisiae deletion strains, locus YNL067W, strain RPL9B, hits give low values 0.963 | S. cerevisiae deletion strains, locus YNL071W, strain lat1, hits give low values 0.961 | S. cerevisiae deletion strains, locus YNL153C, strain GIM3, hits give low values 0.974 | S. cerevisiae deletion strains, locus YNL175C, strain NOP13, hits give low values 0.975 | S. cerevisiae deletion strains, locus YNL197C, strain WHI3, hits give low values 0.976 | S. cerevisiae deletion strains, locus YNL224C, strain SQS1, hits give low values 0.977 | S. cerevisiae deletion strains, locus YNL233W, strain BNI4, hits give low values 0.98 | S. cerevisiae deletion strains, locus YNL248C, strain rpa49, hits give low values 0.925 | S. cerevisiae deletion strains, locus YNL307C, strain MCK1, hits give low values 1.01 | S. cerevisiae deletion strains, locus YNL322C, strain KRE1, hits give low values 0.971 | S. cerevisiae deletion strains, locus YNR049C, strain mso1, hits give low values 0.921 | S. cerevisiae deletion strains, locus YNR052C, strain pop2, hits give low values 0.951 | S. cerevisiae deletion strains, locus YOL012C, strain htz1 1.38 | S. cerevisiae deletion strains, locus YOL147C, strain pex11, hits give low values 0.982 | S. cerevisiae deletion strains, locus YOR001W, strain rrp6, hits give low values 0.929 | S. cerevisiae deletion strains, locus YOR061W, strain CKA2, hits give low values 0.99 | S. cerevisiae deletion strains, locus YOR069W, strain VPS5, hits give low values 0.987 | S. cerevisiae deletion strains, locus YOR070C, strain gyp1, hits give low values 0.934 | S. cerevisiae deletion strains, locus YOR083W, strain WHI5 (second series), hits give low values 0.984 | S. cerevisiae deletion strains, locus YOR083W, strain WHI5, hits give low values 0.908 | S. cerevisiae deletion strains, locus YOR136W, strain idh2, hits give low values 0.995 | S. cerevisiae deletion strains, locus YOR144C, strain elg1, hits give low values 0.975 | S. cerevisiae deletion strains, locus YOR184W, strain ser1, hits give low values 0.968 | S. cerevisiae deletion strains, locus YOR270C, strain vph1, hits give low values 0.957 | S. cerevisiae deletion strains, locus YOR316C, strain cot1, hits give low values 0.984 | S. cerevisiae deletion strains, locus YPL051W, strain arl3, hits give low values 0.984 | S. cerevisiae deletion strains, locus YPL078C, strain atp4, hits give low values 0.947 | S. cerevisiae deletion strains, locus YPL106C, strain sse1, hits give low values 0.947 | S. cerevisiae deletion strains, locus YPL240C, strain hsp82, hits give low values 0.957 | S. cerevisiae deletion strains, locus YPR119W, strain clb2, hits give low values 0.989 | S. cerevisiae deletion strains, locus YPR163C, strain tif3, hits give low values 0.985 | S. cerevisiae deletion strains, locus YPR167C, strain met16, hits give low values 0.975 | S. cerevisiae deletion strains, strain wtn01, hits give low values 0.97 | S. cerevisiae strains, strain wild type, hits give low values 0.973
active: S. cerevisiae deletion strains, locus YJR066W, strain TOR1, hits give low values 0.0866 | S. cerevisiae deletion strains, locus YKL009W, strain mrt4, hits give low values 0.527 | S. cerevisiae deletion strains, locus YKL068W, hits give low values 0.513 | S. cerevisiae deletion strains, locus YKL085W, strain MDH1 (second series), hits give low values 0.311 | S. cerevisiae deletion strains, locus YKL085W, strain MDH1, hits give low values 0.311 | S. cerevisiae deletion strains, locus YLL001W, strain dnm1, hits give low values 0.873 | S. cerevisiae deletion strains, locus YLR113W, strain HOG1, hits give low values 0.247 | S. cerevisiae deletion strains, locus YLR221C, strain rsa3, hits give low values 0.816 | S. cerevisiae deletion strains, locus YLR320W, strain mms22, hits give low values 0.789 | S. cerevisiae deletion strains, locus YLR370C, strain arc18, hits give low values 0.877 | S. cerevisiae deletion strains, locus YLR384C, strain iki3, hits give low values 0.88 | S. cerevisiae deletion strains, locus YML120C, strain ndi1, hits give low values 0.813 | S. cerevisiae deletion strains, locus YMR058W, strain fet3, hits give low values 0.893 | S. cerevisiae deletion strains, locus YMR231W, strain pep5, hits give low values 0.923 | S. cerevisiae deletion strains, locus YNL183C, strain NPR1, hits give low values 0.112 | S. cerevisiae deletion strains, locus YNL209W, strain ssb2, hits give low values 0.913 | S. cerevisiae deletion strains, locus YNL250W, strain rad50, hits give low values 0.195 | S. cerevisiae deletion strains, locus YNL271C, strain bni1, hits give low values 0.291 | S. cerevisiae deletion strains, locus YNL298W, strain CLA4, hits give low values 0.385 | S. cerevisiae deletion strains, locus YNL322C, strain KRE1 (second series), hits give low values 0.512 | S. cerevisiae deletion strains, locus YOR080W, strain dia2, hits give low values 0.902 | S. cerevisiae deletion strains, locus YOR106W, strain vam3, hits give low values 0.801 | S. cerevisiae deletion strains, locus YOR231W, strain MKK1, hits give low values 0.193 | S. cerevisiae deletion strains, locus YOR265W, strain rbl2, hits give low values 0.911 | S. cerevisiae deletion strains, locus YOR290C, strain snf2, hits give low values 0.845 | S. cerevisiae deletion strains, locus YPL256C, strain CLN2, hits give low values 0.227 | S. cerevisiae deletion strains, locus YPR141C, strain kar3, hits give low values 0.345
